Screening results: PubChem, several laboratories
This is a sample that favours compounds with a hit; in the whole collection about 2.9% have one here.
MRP resist rev: reversal of MRP1-mediated doxorubicin resistance, primary screen, H69AR cells, doxorubicin co-treatment | H69AR cells + 2 uM doxorubicin, CellTiter-Glo, 72 h | differential viability (reversal), % at 10 µM | 0.04% of 85,000 active | AID 602, 2007;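 active = viability drop by adding the cancer drug above about 55%, with treated viability meeting a 40% cutoff, limit read from the data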;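 also: viability without doxorubicin minus viability with 2 µM doxorubicin for each compound; larger differential means the compound sensitizes cells more to doxorubicin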
ERb SRC1 inh: inhibitors of ERβ-SRC1 coactivator interaction, primary screen, biochemical, TR-FRET, ERβ LBD, SRC-1 peptide; inhibition, % at 25.6 µM; TR-FRET ER-beta LBD / SRC1-Cy5 peptide binding; receptor agonist-loaded with 1 µM estradiol; Estrogen receptor beta (Homo sapiens), Q92731; 1.3% of 86,000 active; AID 633, 2007;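 active = compounds whose percent inhibition of the receptor-coactivator binding signal exceeds about 50% in the single-dose screen, limit read from the data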;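 also: 0% = receptor plus peptide wells without compound and 100% = peptide-only wells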
Target sequence (Q92731 whole entry, looked up, the tested form may be a part): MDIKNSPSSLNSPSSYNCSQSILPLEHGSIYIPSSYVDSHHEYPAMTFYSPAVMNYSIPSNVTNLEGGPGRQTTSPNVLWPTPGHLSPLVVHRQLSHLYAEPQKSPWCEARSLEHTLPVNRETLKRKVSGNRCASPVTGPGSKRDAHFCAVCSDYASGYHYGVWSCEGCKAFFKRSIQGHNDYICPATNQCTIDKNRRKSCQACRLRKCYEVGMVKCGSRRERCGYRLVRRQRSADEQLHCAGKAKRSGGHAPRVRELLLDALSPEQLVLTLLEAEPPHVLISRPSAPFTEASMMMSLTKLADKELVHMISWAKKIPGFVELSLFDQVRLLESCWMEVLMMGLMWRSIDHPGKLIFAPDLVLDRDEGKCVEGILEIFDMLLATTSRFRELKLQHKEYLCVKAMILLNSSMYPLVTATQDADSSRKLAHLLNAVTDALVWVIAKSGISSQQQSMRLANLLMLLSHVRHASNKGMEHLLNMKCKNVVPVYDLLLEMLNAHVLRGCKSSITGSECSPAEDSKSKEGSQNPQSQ
ERa coact inh: ERα–SRC-1 coactivator interaction inhibitors, primary screen, biochemical, TR-FRET, ERα LBD, estradiol-bound; TR-FRET ER-alpha LBD / SRC-1 peptide; AID 629, 2007; inhibition, % at 25.6 µM; 1.7% of 86,000 active; in the data active = inhibition above about 50%;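 also: 0% = receptor plus peptide control and 100% = peptide only without receptor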
ERa coact pot: enhancers of ERα–SRC-1 coactivator binding, primary screen, biochemical, TR-FRET, ERα LBD, low estradiol; TR-FRET ERalpha-LBD/SRC-Cy5 coactivator binding, 2 h; 100 = basal binding, no effect; coactivator binding (% of control), % at 25.6 µM; 1.3% of 86,000 active; AID 639, 2007; in the data active = activity above about 200%;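 also: binding measured in presence of low estradiol as agonist stimulus; 0% = peptide alone without receptor and 100% = receptor with peptide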
Smad3 FoxH1 inh: Smad3/FoxH1 peptide binding inhibitors, primary screen, biochemical, TR-FRET; Mothers against decapentaplegic homolog 3 (Homo sapiens), P84022; TR-FRET Smad3/Dy647-FoxH1 peptide binding, europium anti-His; inhibition, % at 25 µM; 0.29% of 88,000 active; AID 630, 2007;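 active = compounds that reduce the energy-transfer binding signal between the protein and its labelled peptide by more than half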;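 also: 0% = Smad3 plus labelled peptide maximal FRET and 100% = peptide-only background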
MRP1 act: H69AR viability gain despite doxorubicin, primary screen, MRP-1 activator project, H69AR cells, CellTiter-Glo. 0.61% of 140,000 active. AID 799, 2007. viability increase, % at 10 µM. viability rescue;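 active = viability gain under doxorubicin at or above a set limit, the compound median plus 3 SD, cut at about 4.7% in these data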;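 also: MRP-1 overexpressing cells given doxorubicin 25 µM after compound pretreatment; 18-22 h compound pretreatment then 72 h with doxorubicin before readout; 0% = doxorubicin-only wells and 100% = vehicle-treated cells without doxorubicin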
Starred values were filed as active, the others as inactive; i = inactive; . = no result shown; [ ] = remark or other dose.

SMILES	MRP resist rev	ERb SRC1 inh	ERa coact inh	ERa coact pot	Smad3 FoxH1 inh	MRP1 act
Nn1c(SCC(=O)NC2CCCCC2)nnc1-c1ccc(Cl)cc1	9.6	22.7	5.1	83.2	-9.9	-1.8
S=C1SCN(C2CCCCCCCCCCC2)CN1C1CCCCCCCCCCC1	.	.	.	.	8.8	.
COc1ccc2c(c1)c(C(=O)CN1CCN(C(=O)c3ccco3)CC1)c(C)n2C	-2.6	-3.0	-13.6	111.8	12.3	-1.1
Cn1c(N)c(C(=O)CSc2nc3ccccc3n2-c2ccccc2)c(=O)n(C)c1=O	-2.9	37.5	48.1	231.1*[fluorescence artefact?]	19.1	.
C=C(C)C(=O)NC1=NN(c2ccccc2)C(=O)C1	.	.	.	.	.	6.0*
Cc1ccc(S(=O)(=O)N2CCN(c3ccc(S(=O)(=O)N4CCOCC4)cn3)CC2)cc1	-6.3	31.3	-14.8	345.9*[fluorescence artefact?]	3.4	-2.0
COC(=O)c1cc2sc(Cl)cc2n1CC(=O)Nc1ccc(OC)c(OC)c1OC	-1.2	24.8	53.6*[fluorescence artefact?]	108.7	7.4	-5.7
Cc1ccc(S(=O)(=O)NC(=O)Nc2c(C)n(C)n(-c3ccccc3)c2=O)cc1	4.0	0.6	-2.3	127.8	14.9	0.1
O=C(NCc1cccnc1)C1c2ccccc2C(=O)N1Cc1ccccc1 (centres undefined)	5.1	-2.1	-5.9	108.7	0.9	-0.7
CC(NC(=O)C12CC3CC(CC(C3)C1)C2)c1ccc2c(c1)OCCO2 (centres undefined)	18.4	-4.4	9.0	115.9	-2.2	6.9*
N=C(c1ccc2ccccc2c1)c1ccccc1Cc1ccccc1	.	.	.	.	3.7	.
CC1CCN(S(=O)(=O)c2ccc(NC(=O)Cn3nnc(-c4ccccc4F)n3)cc2)CC1	-12.3	62.3*[fluorescence artefact?]	86.2*[fluorescence artefact?]	102.0	-6.0	-3.9
CCCC(c1cc(C(C)(C)C)c(O)cc1C)c1cc(C(C)(C)C)c(O)cc1C	.	.	.	.	0.8	.
COc1ccc(C2=Nc3ccc(Br)cc3C(c3ccccc3)N2CC(=O)NN)cc1 (centres undefined)	.	.	.	.	.	4.8*
CN1/C(=C\C(=O)CSc2nnc(NCc3ccccc3)s2)C(C)(C)c2ccccc21	.	.	.	.	.	-1.8
COc1ccc(-c2nnc(-c3cc4c(ccc5ccccc54)oc3=O)o2)cc1	1.6	20.3	51.6*	120.0	-2.3	1.2
Oc1ccc(Br)cc1/C=N/n1cnc2ccccc21	.	.	.	.	.	-4.7
Cc1ccc2cc(C#N)c(N3CCCN(S(=O)(=O)c4ccccc4)CC3)nc2c1	5.5	26.8	31.7	349.6*[fluorescence artefact?]	-5.6	-0.3
Brc1ccc(-c2nc3ncccn3c2NC2CCCCC2)o1	57.9*	0.9	2.4	109.6	9.7	-5.6
CCc1nc(Nc2ccc(N3CCN(C(C)=O)CC3)cc2)c2oc3ccccc3c2n1	-16.4	60.6*[fluorescence artefact?]	32.7	54.0	-4.6	-2.9
COc1ccccc1NS(=O)(=O)c1ccc(C(=O)OCC(=O)NCc2ccco2)cc1	1.8	45.1	72.6*[fluorescence artefact?]	63.4	-3.1	-2.6
Cc1cc(C)cc(NC(=O)c2oc3ccccc3c2COc2ccccc2)c1	.	.	.	.	.	5.2*
CC(Oc1ccccc1)C(=O)Nc1ccc(S(=O)(=O)N2CCOCC2)cc1 (centres undefined)	-6.7	0.7	-6.5	113.4	1.4	-0.7
CCC(=O)N1CCN=C1SCc1ccc(Cl)cc1	-0.4	-18.0	-8.9	102.5	2.7	3.0
Nc1c(C(=O)Nc2ccccc2)sc2nc(-c3ccco3)ccc12	-17.4	58.4*[fluorescence artefact?]	68.9*[fluorescence artefact?]	125.4	10.1	-3.9
SMILES	MRP resist rev	ERb SRC1 inh	ERa coact inh	ERa coact pot	Smad3 FoxH1 inh	MRP1 act
CCN(C(=O)CN(C)Cc1cccc(Cl)c1Cl)c1c(N)n(Cc2ccccc2)c(=O)[nH]c1=O	.	.	.	.	.	-0.7
CN(CC(=O)NC(=O)NCc1ccco1)Cc1nc2ccccc2c(=O)[nH]1	1.5	43.1	60.8*	71.2	13.0	-1.0
CSc1ccccc1NC(=O)c1ccccc1N(C)S(C)(=O)=O	0.3	-4.4	-1.4	103.8	1.1	-3.2
NCCSCCc1ccccc1	.	.	.	.	3.9	.
CC(C)CCOc1ncnc2c1sc1nc3c(cc12)CSC(C)(C)C3	-4.7	45.1	38.8	195.4	4.1	6.3*
Cc1cc(C)n(CCc2nc3c4ccccc4nc(SCc4ccc(C#N)cc4)n3n2)n1	5.1	32.8	58.7*[fluorescence artefact?]	95.5	-7.3	.
CC(=O)N1CCN=C1SCc1ccccc1F	15.1	-3.6	11.3	97.4	-0.6	5.1*
CCOC(=O)c1ccc2nc(NC(=O)c3cccs3)sc2c1	-9.3	53.8*[fluorescence artefact?]	78.4*[fluorescence artefact?]	105.9	3.7	-3.6
N=C(N)C(N=Nc1ccccc1)C(=N)N (centres undefined)	.	.	.	.	4.3	.
O=c1c2ccccc2sc2ccc(Cl)cc12	.	.	.	.	.	-0.1
O=C(c1cccc(S(=O)(=O)N2CCCC2)c1)c1nnc(-c2ccncc2)o1	-21.9	9.5	7.8	93.1	7.8	-1.1
O=C(NC1CCN(Cc2ccccc2)CC1)C1CCCN(c2nnc(-n3cccc3)s2)C1 (centres undefined)	-2.3	4.5	18.1	122.4	13.3	-3.5
CN(C)CCCNc1ncnc2nc[nH]c12	.	.	.	.	9.2	.
CCCCCn1c(=O)[nH]c2cc(C(=O)N3CCN(Cc4ccc5c(c4)OCO5)CC3)ccc2c1=O	1.0	0.1	-3.8	181.8	14.0	-4.6
c1ccc(Nc2ncnc3sc4c(c23)CCC4)cc1	.	.	.	.	.	-1.9
NS(=O)(=O)c1ccc(N=Nc2c[nH]c(=O)c(O)c2)cc1	.	.	.	.	78.1*	.
COC1(OC)C(=N/O)/C(=N\O)CCC1O (centres undefined)	12.8	-1.1	-14.5	129.0	2.6	10.7*
CCCC(=O)N1CCN(c2ccc(C(=O)c3ccc(OC)c(Br)c3)cc2F)CC1	-1.4	3.1	16.0	166.9	7.9	.
Cc1ccc(NC(=O)c2ccc(OC(=O)CCN3C(=O)c4ccccc4C3=O)cc2)cc1	2.3	12.2	21.3	372.1*[fluorescence artefact?]	-5.7	-2.2
O=[N+]([O-])c1ccc(O)c(N=Cc2sc3ccccc3c2O)c1	.	.	.	.	.	5.5*
COC(=O)c1[nH]c2cccc(OC)c2c1NC(=O)CN1CCOCC1	3.7	-5.7	-26.6	120.0	-14.2	-0.1
Cc1cc(-n2ccnc2)n2c(nc3ccccc32)c1C#N	-10.6	5.8	3.9	69.2	-8.6	-4.0
O=C(Nc1ccc(-n2nncc2-c2ccco2)cc1)c1cc2ccccc2oc1=O	.	65.2*[fluorescence artefact?]	69.5*	185.9	42.6	-2.6
O=S(=O)(Nc1ccc(-c2nc3cccnc3s2)cc1)c1cccs1	-0.9	21.5	23.9	175.0	4.7	-3.0
